Measured values taken from PubChem BioAssay (NCI).
The panel holds about 79,000 compounds, 15% with a hit somewhere; the sample as a whole holds those more often. The source made the active and inactive calls. Cut-off read from the data, not from the text of the source: active = growth inhibition above about 70%; inactive = the rest.

Columns and labels:
[1] = NCI Yeast Anticancer Drug Screen. Data for the rad52 strain (AID 147);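 note: 0% = growth of vehicle-treated control cultures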; conditions: S. cerevisiae rad52 mutant growth inhibition, active compounds read high
Method in brief: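 Yeast strain carrying a DNA damage repair alteration was exposed to test compounds. Growth inhibition was measured relative to vehicle-treated controls.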

[2] = NCI Yeast Anticancer Drug Screen. Data for the wt1 strain (AID 149);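 note: 0% = growth of vehicle-treated wt1 cultures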; conditions: S. cerevisiae wt1 strain (SPY 50644) growth inhibition, active compounds read high
Method in brief: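 Using yeast strain wt1, compound-induced growth inhibition was determined against vehicle-treated cultures.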

[3] = NCI Yeast Anticancer Drug Screen. Data for the rad50EPP+ strain (AID 151);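 note: 0% = growth of vehicle-treated control cultures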; conditions: S. cerevisiae rad50 mutant strain, active compounds read high
Method in brief: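 Yeast strain carrying rad50 alteration (rad50EPP+) exposed to compounds; growth inhibition measured relative to vehicle-treated controls.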

[4] = NCI Yeast Anticancer Drug Screen. Data for the mgt1 strain (AID 153); conditions: S. cerevisiae mgt1 mutant growth inhibition, active compounds read high
Method in brief: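 Yeast mgt1 strain (DNA repair/cell-cycle alteration panel) exposed to compounds; growth inhibition measured relative to vehicle-treated controls.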

[5] = NCI Yeast Anticancer Drug Screen. Data for the rad50 strain (AID 155);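 note: 0% = growth of vehicle-only cultures of the same strain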; conditions: S. cerevisiae rad50 strain growth inhibition, active compounds read high
Method in brief: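 Relative growth inhibition (compound vs vehicle) was measured in yeast with a defined repair-gene alteration.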

[6] = NCI Yeast Anticancer Drug Screen. Data for the mec2-1 strain (AID 157); conditions: S. cerevisiae mec2-1 strain, active compounds read high
Method in brief: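 mec2-1 yeast strain, carrying an alteration in DNA damage repair or cell cycle control, was exposed to compounds; growth inhibition was measured relative to vehicle-treated controls.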

[7] = NCI Yeast Anticancer Drug Screen. Data for the rad14 strain (AID 159);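 note: 0% = growth of vehicle-treated control cultures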; conditions: S. cerevisiae rad14 strain growth inhibition, active compounds read high
Method in brief: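 Screen for anticancer potential: a yeast strain altered in DNA damage repair is grown with compound, and reduced growth is quantified against vehicle controls.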

[8] = NCI Yeast Anticancer Drug Screen. Data for the sgs1 mgt1 strain (AID 161);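 note: 0% = growth of cultures given vehicle only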; conditions: S. cerevisiae sgs1 mgt1 strain, active compounds read high
Method in brief: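 This yeast growth screen uses a strain with defined DNA-repair lesions; compound-treated growth is compared with vehicle-treated growth.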

[9] = NCI Yeast Anticancer Drug Screen. Data for the CLN2oe strain (AID 163);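 note: 0% = growth of vehicle-only control cultures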; conditions: S. cerevisiae CLN2oe strain, active compounds read high
Method in brief: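 Yeast cells carrying a defined cell-cycle control alteration were exposed to test compounds. Growth inhibition was scored against vehicle-treated control cultures.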

[10] = NCI Yeast Anticancer Drug Screen. Data for the bub3 strain (AID 167); conditions: S. cerevisiae bub3 mutant strain, active compounds read high
Method in brief: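 Screening used yeast with an engineered genetic alteration affecting cell cycle control. Compound-exposed cultures were compared with vehicle cultures, and reduced growth was taken as inhibition.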

[11] = NCI Yeast Anticancer Drug Screen. Data for the wt2 strain (AID 169);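 note: 0% = growth of vehicle-treated yeast cultures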; conditions: S. cerevisiae wt2 strain growth inhibition, active compounds read high
Method in brief: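 Yeast cells were exposed to test compounds, and growth inhibition was measured relative to vehicle-treated controls.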

[12] = NCI Yeast Anticancer Drug Screen. Data for the mlh1 strain (AID 171);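 note: 0% = growth of vehicle-treated control cultures of the same strain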; conditions: S. cerevisiae mlh1 strain growth inhibition, active compounds read high
Method in brief: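 Yeast carrying a defined genetic alteration in DNA damage repair or cell cycle control were exposed to test compounds. Growth inhibition was measured relative to vehicle-treated controls.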

[13] = NCI Yeast Anticancer Drug Screen. Data for the sgs1 strain (AID 173);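 note: 0% = growth of vehicle-only control cultures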; conditions: S. cerevisiae sgs1 mutant, active compounds read high
Method in brief: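 Yeast mutant strains carrying defined defects in DNA damage repair or cell cycle control were exposed to test compounds. Growth inhibition was scored against vehicle-treated controls.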

[14] = NCI Yeast Anticancer Drug Screen. Data for the mlh1 rad18 strain (AID 175); conditions: S. cerevisiae mlh1 rad18 strain growth inhibition, active compounds read high
Method in brief: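 Growth inhibition of the yeast strain was measured after compound exposure and expressed relative to vehicle-treated controls. The strain carries defined defects in DNA damage repair.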

[15] = NCI Yeast Anticancer Drug Screen. Data for the cln2 rad14 strain (AID 165);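 note: 0% = growth equal to vehicle treated cultures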; conditions: S. cerevisiae cln2 rad14 strain, active compounds read high
Method in brief: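 Yeast carrying cln2 and rad14 alterations (cell cycle control and DNA damage repair) were exposed to compounds. Growth inhibition was measured against vehicle-treated controls.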

[16] = at 5.0 µM (retest, dose inferred, filed as 0.5)
[17] = at 50.0 µM (retest, dose inferred, filed as 5.0)

Measured: growth inhibition

COc1ccc(N=N/C(=N\NC(=O)c2cc(Br)ccc2O)c2ccc(N(CCC#N)CCC#N)cc2OC)cc1
active: [1]; at 100.0 µM 71% | [5]; at 100.0 µM 82% | [13]; at 100.0 µM 71%
inactive: [1]; at 1.2 µM 29% | [1]; at 3.7 µM 44% | [1]; at 11.0 µM 44% | [1]; at 33.0 µM 57% | [2]; at 1.2 µM 15% | [2]; at 3.7 µM 17% | [2]; at 11.0 µM 9% | [2]; at 33.0 µM 5% | [2]; at 100.0 µM 51% | [3]; at 1.2 µM -4% | [3]; at 3.7 µM -7% | [3]; at 11.0 µM -11% | [3]; at 33.0 µM -19% | [3]; at 100.0 µM 24% | [4]; at 1.2 µM 33% | [4]; at 3.7 µM 35% | [4]; at 11.0 µM 24% | [4]; at 33.0 µM 46% | [4]; at 100.0 µM 69% | [5]; at 1.2 µM 46% | [5]; at 3.7 µM 43% | [5]; [16] 20% | [5]; at 11.0 µM 49% | [5]; at 33.0 µM 59% | [5]; [17] 25% | [5]; at 50.0 µM 45.1% | [6]; at 1.2 µM -4% | [6]; at 3.7 µM -6% | [6]; [16] 22% | [6]; at 11.0 µM -8% | [6]; at 33.0 µM 13% | [6]; [17] 24% | [6]; at 50.0 µM 43.4% | [6]; at 100.0 µM 31% | [7]; at 1.2 µM 33% | [7]; at 3.7 µM 26% | [7]; at 11.0 µM 21% | [7]; at 33.0 µM 3% | [7]; at 100.0 µM 45% | [8]; [16] -8% | [8]; [17] 69% | [8]; at 50.0 µM 8.9% | [9]; at 1.2 µM 11% | [9]; at 3.7 µM 14% | [9]; at 11.0 µM 24% | [9]; at 33.0 µM 33% | [9]; at 100.0 µM 28% | [10]; at 1.2 µM 28% | [10]; at 3.7 µM 14% | [10]; [16] 19% | [10]; at 11.0 µM 16% | [10]; at 33.0 µM 49% | [10]; [17] 69% | [10]; at 50.0 µM 43.4% | [10]; at 100.0 µM 68% | [11]; at 1.2 µM -20% | [11]; at 3.7 µM -11% | [11]; at 11.0 µM -15% | [11]; at 33.0 µM -9% | [11]; at 100.0 µM 65% | [12]; at 1.2 µM 33% | [12]; at 3.7 µM 35% | [12]; at 11.0 µM 24% | [12]; at 33.0 µM 46% | [12]; at 100.0 µM 69% | [13]; at 1.2 µM 34% | [13]; at 3.7 µM 37% | [13]; at 11.0 µM 33% | [13]; at 33.0 µM 42% | [14]; [16] 20% | [14]; [17] 26% | [14]; at 50.0 µM 65.4%

Cn1ncc2cc3c(Nc4ccc(Cl)cc4)cccc3nc21
inactive: [1]; at 1.2 µM 2% | [1]; at 3.7 µM 2% | [1]; at 11.0 µM 6% | [1]; at 33.0 µM 39% | [2]; at 1.2 µM 0% | [2]; at 3.7 µM -2% | [2]; at 11.0 µM -2% | [2]; at 33.0 µM 0% | [2]; at 100.0 µM 12% | [3]; at 1.2 µM 0% | [3]; at 3.7 µM 1% | [3]; at 11.0 µM 2% | [3]; at 33.0 µM 7% | [3]; at 100.0 µM 36% | [4]; at 1.2 µM -1% | [4]; at 3.7 µM 0% | [4]; at 11.0 µM -4% | [4]; at 33.0 µM -3% | [4]; at 100.0 µM 9% | [5]; at 1.2 µM 2% | [5]; at 3.7 µM 5% | [5]; [16] 25% | [5]; at 11.0 µM 10% | [5]; at 33.0 µM 42% | [5]; at 50.0 µM 59.9% | [6]; at 1.2 µM -5% | [6]; at 3.7 µM -7% | [6]; [16] 0% | [6]; at 11.0 µM -3% | [6]; at 33.0 µM -4% | [6]; [17] 5% | [6]; at 50.0 µM 8.6% | [6]; at 100.0 µM 6% | [7]; at 1.2 µM -2% | [7]; at 3.7 µM -2% | [7]; at 11.0 µM -3% | [7]; at 33.0 µM -3% | [7]; at 100.0 µM 29% | [8]; [16] -1% | [8]; [17] -2% | [8]; at 50.0 µM -10.4% | [9]; at 1.2 µM -5% | [9]; at 3.7 µM -4% | [9]; at 11.0 µM -5% | [9]; at 33.0 µM -3% | [9]; at 100.0 µM -6% | [15]; [16] -11% | [15]; [17] 1% | [15]; at 50.0 µM -6% | [10]; at 1.2 µM -3% | [10]; at 3.7 µM -5% | [10]; [16] -7% | [10]; at 11.0 µM -7% | [10]; at 33.0 µM -11% | [10]; [17] 1% | [10]; at 50.0 µM 44.6% | [10]; at 100.0 µM -7% | [11]; at 1.2 µM -1% | [11]; at 3.7 µM -2% | [11]; at 11.0 µM -2% | [11]; at 33.0 µM -2% | [11]; at 100.0 µM 20% | [12]; at 1.2 µM 0% | [12]; at 3.7 µM -4% | [12]; at 11.0 µM -2% | [12]; at 33.0 µM -2% | [12]; at 100.0 µM 26% | [13]; at 1.2 µM -2% | [13]; at 3.7 µM -2% | [13]; at 11.0 µM -3% | [13]; at 33.0 µM 0% | [13]; at 100.0 µM 42% | [14]; [16] -2% | [14]; [17] 7% | [14]; at 50.0 µM 2.05%
active: [1]; at 100.0 µM 96% | [5]; [17] 83% | [5]; at 100.0 µM 95%
